The supplement of paper PMC12350171
Where a name gives a salt, the structure may show the parent alone.

The molecules below were run on Haemophilus parainfluenzae (assay: growth AUC normalised to DMSO control (fraction of control); higher = less growth inhibition, active = hit call of the paper). Conditions: 20 µM;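 active = AUC significantly below DMSO controls by Student t-fit with adjusted P under 0.01; inactive = not significantly reduced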.
Outline: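 After two anaerobic passages, pathogens were added at a starting OD578 of 0.01 to pre-reduced mGAM plates holding compound at 20 μM with 1% DMSO; hemin and NAD were supplemented for Haemophilus parainfluenzae. Sealed with breathable membranes, plates were read at OD578 hourly for 24 h, in three biological replicates. The trapezoidal rule, applied up to the exponential-to-stationary transition, gave the growth-curve AUC, which was normalised to DMSO controls on the same plate.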
`CCC(=O)[C@@]1(C)[C@H](C)C[C@H]2[C@@H]3CCC4=CC(=O)C=C[C@]4(C)[C@H]3[C@@H](O)C[C@@]21C` [Rimexolone] was tested, and the “growth AUC normalised to DMSO control” value was 0.998 (inactive).
`NS(=O)(=O)c1cc(Cl)c(Cl)c(S(N)(=O)=O)c1` [Dichlorphenamide] was tested, and the “growth AUC normalised to DMSO control” value was 1.03 (inactive).
In the case of `C[C@@H](c1ncncc1F)[C@](O)(Cn1cncn1)c1ccc(F)cc1F` [Voriconazole], the “growth AUC normalised to DMSO control” value is reported as 0.977 (inactive).
In the case of `CNCC[C@@H](Oc1ccccc1C)c1ccccc1` [Tomoxetine hydrochloride], the “growth AUC normalised to DMSO control” value is reported as 1.02 (inactive).
With `C[C@]12CCC(=O)C=C1CC[C@@H]1[C@@H]2[C@@H](O)C[C@@]2(C)[C@H]1CC[C@]2(O)C(=O)CO` [Hydrocortisone] the “growth AUC normalised to DMSO control” value was 0.936 (inactive).
For `C=CCOc1ccccc1OCC(O)CNC(C)C` (centres undefined) [Oxprenolol hydrochloride], the “growth AUC normalised to DMSO control” value was 0.958 (inactive).
With `COc1c(N2CCNC(C)C2)c(F)cc2c(=O)c(C(=O)O)cn(C3CC3)c12` (centres undefined) [Gatifloxacin] the “growth AUC normalised to DMSO control” value was 0.0535 (active).
For `CC(C)NCC(O)c1ccc2ccccc2c1` (centres undefined) [Pronethalol hydrochloride], the “growth AUC normalised to DMSO control” value was 1 (inactive).
With `C#C[C@]1(O)CC[C@H]2[C@@H]3CCC4=CC(=O)CC[C@@H]4[C@H]3CC[C@@]21C` [Norethindrone] the “growth AUC normalised to DMSO control” value was 0.989 (inactive).
With `O=C(O)CCC(=O)Nc1ccc(S(=O)(=O)Nc2nccs2)cc1` [Succinylsulfathiazole] the “growth AUC normalised to DMSO control” value was 1.01 (inactive).
For `CO/N=C(\C(=O)N[C@@H]1C(=O)N2C(C(=O)O)=C(COC(C)=O)CS[C@H]12)c1csc(N)n1` [Cefotaxime sodium salt], the “growth AUC normalised to DMSO control” value was 0.0499 (active).
In the case of `CNCC(O)c1ccc(O)c(O)c1` (centres undefined) [Racepinephrine hydrochloride], the “growth AUC normalised to DMSO control” value is reported as 1.06 (inactive).
`CC(=O)O[C@]1(C(C)=O)CC[C@H]2[C@@H]3C=C(Cl)C4=CC(=O)CC[C@]4(C)[C@H]3CC[C@@]21C` [Chlormadinone acetate] was tested, and the “growth AUC normalised to DMSO control” value was 1.01 (inactive).
In the case of `CN(C)CCOC(=O)C(c1ccccc1)C1(O)CCCC1` (centres undefined) [Cyclopentolate hydrochloride], the “growth AUC normalised to DMSO control” value is reported as 1.04 (inactive).
With `COc1ccc(CC(C)NCC(O)c2ccc(O)c(NC=O)c2)cc1` (centres undefined) [Formoterol fumarate] the “growth AUC normalised to DMSO control” value was 1.09 (inactive).
`Nc1ccn([C@@H]2CS[C@H](CO)O2)c(=O)n1` [Lamivudine] was tested, and the “growth AUC normalised to DMSO control” value was 0.999 (inactive).
In the case of `NS(=O)(=O)c1cc2c(cc1Cl)NC(CC1CCCC1)NS2(=O)=O` (centres undefined) [Cyclopenthiazide], the “growth AUC normalised to DMSO control” value is reported as 0.982 (inactive).
In the case of `CN(Cc1ccc(C(C)(C)C)cc1)Cc1cccc2ccccc12` [Butenafine hydrochloride], the “growth AUC normalised to DMSO control” value is reported as 0.913 (inactive).
In the case of `O=C(NCCNCC(O)COc1ccc(O)cc1)N1CCOCC1` (centres undefined) [Xamoterol hemifumarate], the “growth AUC normalised to DMSO control” value is reported as 0.775 (inactive).
With `NC[C@@H]1O[C@H](O[C@H]2[C@@H](O)[C@H](O[C@@H]3[C@@H](O)[C@H](N)C[C@H](N)[C@H]3O[C@H]3O[C@H](CO)[C@@H](O)[C@H](O)[C@H]3N)O[C@@H]2CO)[C@H](N)[C@@H](O)[C@@H]1O` [Paromomycin sulfate] the “growth AUC normalised to DMSO control” value was 0.88 (inactive).
`CC(=O)OCC(=O)[C@@]1(OC(C)=O)[C@@H](C)C[C@H]2[C@@H]3C[C@H](F)C4=CC(=O)C=C[C@]4(C)[C@@]3(F)[C@@H](O)C[C@@]21C` [Diflorasone Diacetate] was tested, and the “growth AUC normalised to DMSO control” value was 0.953 (inactive).
For `CC(=O)CCCCn1c(=O)c2c(ncn2C)n(C)c1=O` [Pentoxifylline], the “growth AUC normalised to DMSO control” value was 1.01 (inactive).
`CN1C(C(=O)Nc2ccccn2)=C(O)c2sccc2S1(=O)=O` [Tenoxicam] was tested, and the “growth AUC normalised to DMSO control” value was 0.948 (inactive).
With `Nc1nc(=O)c2nc(CNc3ccc(C(=O)N[C@@H](CCC(=O)O)C(=O)O)cc3)cnc2[nH]1` [Folic acid] the “growth AUC normalised to DMSO control” value was 0.978 (inactive).
In the case of `c1ccc(-c2ccc(C(c3ccccc3)n3ccnc3)cc2)cc1` (centres undefined) [Bifonazole], the “growth AUC normalised to DMSO control” value is reported as 0.998 (inactive).
For `CN(C)c1ccc(O)c2c1C[C@H]1C[C@H]3[C@H](N(C)C)C(=O)C(C(N)=O)=C(O)[C@@]3(O)C(=O)C1=C2O` [Minocycline hydrochloride], the “growth AUC normalised to DMSO control” value was 0.0348 (active).
In the case of `Cc1cc(N)c2ccccc2[n+]1CCCCCCCCCC[n+]1c(C)cc(N)c2ccccc21` [Dequalinium dichloride], the “growth AUC normalised to DMSO control” value is reported as 0.907 (inactive).
For `Cc1cc(C(=O)NNCc2ccccc2)no1` [Isocarboxazid], the “growth AUC normalised to DMSO control” value was 1.06 (inactive).
In the case of `Oc1ccc(OCc2ccccc2)cc1` [Monobenzone], the “growth AUC normalised to DMSO control” value is reported as 0.902 (inactive).
For `CCOC(=O)[C@H](CCc1ccccc1)N[C@@H](C)C(=O)N1CCC[C@H]1C(=O)O` [Enalapril maleate], the “growth AUC normalised to DMSO control” value was 1.03 (inactive).
For `CCCCOc1ccc(OCCCN2CCOCC2)cc1` [Pramoxine hydrochloride], the “growth AUC normalised to DMSO control” value was 0.936 (inactive).
For `Cc1cn([C@H]2C[C@H](N=[N+]=[N-])[C@@H](CO)O2)c(=O)[nH]c1=O` [Zidovudine], the “growth AUC normalised to DMSO control” value was 0.581 (active).
In the case of `N=C(N)NC(=O)c1nc(Cl)c(N)nc1N` [Amiloride hydrochloride dihydrate], the “growth AUC normalised to DMSO control” value is reported as 1.03 (inactive).
With `COc1ccc2cc([C@@H](C)C(=O)O)ccc2c1` [(R) Naproxen sodium salt] the “growth AUC normalised to DMSO control” value was 1.1 (inactive).
In the case of `Clc1cc(Cl)c(OCC#CI)cc1Cl` [Haloprogin], the “growth AUC normalised to DMSO control” value is reported as 0.992 (inactive).
In the case of `CN(C)CCCOc1nn(Cc2ccccc2)c2ccccc12` [Benzydamine hydrochloride], the “growth AUC normalised to DMSO control” value is reported as 0.964 (inactive).
`CN1CCCN=C1/C=C/c1cccc(O)c1` [Oxantel pamoate] was tested, and the “growth AUC normalised to DMSO control” value was 0.916 (inactive).
`COc1cccc(N(C)C(=S)Oc2ccc3c(c2)CCCC3)n1` [Liranaftate] was tested, and the “growth AUC normalised to DMSO control” value was 1.01 (inactive).
For `CC[C@@H](CO)NCCN[C@@H](CC)CO` [Ethambutol dihydrochloride], the “growth AUC normalised to DMSO control” value was 0.809 (inactive).
